Assay results published in the supplement of paper PMC4166925.
± gives the standard deviation of the averaged measurements. Over roughly 33,000 sequences, “E-score (dimensionless, -0.5 to 0.5)” has its median near -0.049; the highest 2% begin near 0.37. The entries come from a sample that favours the highest values as a whole.

Each sequence was assayed on T1, PmTbr T-box DNA-binding domain (GST fusion) (assay: PBM E-score of 8-mer (E-score (dimensionless, -0.5 to 0.5)); Tbr is Tbrain of the sea star Patiria miniata (Pm) or the sea urchin Strongylocentrotus purpuratus (Sp); higher = stronger binding preference). Conditions: the construct has about 5 more residues each side.
T1 sequence: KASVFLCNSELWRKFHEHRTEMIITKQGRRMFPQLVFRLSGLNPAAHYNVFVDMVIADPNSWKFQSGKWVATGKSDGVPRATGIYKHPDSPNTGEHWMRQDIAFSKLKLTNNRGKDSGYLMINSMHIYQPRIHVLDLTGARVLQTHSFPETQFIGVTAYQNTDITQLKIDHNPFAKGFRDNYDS
Protocol: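 Universal protein-binding microarray (Agilent AMADID 016060, 60-bp probes with a 35-bp variable region) incubated with 200 nM GST-fused Patiria miniata Tbr T-box DNA-binding domain (residues 272-466) in PBS pH 7.5. Scored for every ungapped 8-mer (given with its reverse complement) by the Universal PBM Analysis Suite as E-score (modified Wilcoxon-Mann-Whitney enrichment, range -0.5 to 0.5; >0.45 counts as bound) and Z-score of median probe intensity. Two replicate arrays (datasets 1 and 2).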

Row | Sequence | PBM E-score of 8-mer
1 | AAGTGTCA | 0.4726 ± 0.0035
2 | GGAGCATA | -0.0893 ± 0.017
3 | TCTAAGAA | -0.239 ± 0.028
4 | AAGAGCGT | -0.119 ± 0.04
5 | ACTAGGTA | -0.23 ± 0.039
6 | ACACACAA | 0.0649 ± 0.066
7 | AGGGGGAA | -0.14 ± 0.053
8 | GCACACAC | 0.219 ± 0.039
9 | CACACCCA | 0.423 ± 0.012
10 | CACCTAAA | 0.368 ± 0.0085
11 | ACGTTCAC | 0.227 ± 0.06
12 | AACACCCA | 0.348 ± 0.029
13 | ATCAGAAG | -0.0178 ± 0.033
14 | TCTTCCCA | 0.114 ± 0.031
15 | TAGCGCGA | 0.3803 ± 0.0017
16 | ATTAGAAC | -0.161 ± 0.0031
17 | ACTAGTCA | 0.164 ± 0.044
18 | CCCAACAC | 0.385 ± 0.0085
19 | GGTTCGCA | 0.334 ± 0.02
20 | CGGCGCTA | 0.239 ± 0.033
21 | GGTGCTCA | -0.112 ± 0.025
22 | AGCAGGTC | 0.0259 ± 0.014
23 | TGAGAGAA | 0.0636 ± 0.079
24 | GGCGCTAC | 0.346 ± 0.037
25 | CTTCGCGA | 0.277 ± 0.011

Row | Sequence | PBM E-score of 8-mer
26 | CTAGGCCC | -0.274 ± 0.082
27 | CGCACCTA | 0.422 ± 0.0048
28 | AGTGTGGA | 0.354 ± 0.0036
29 | TTAGCAAA | 0.173 ± 0.064
30 | ACGAAGTG | 0.291 ± 0.018
31 | GCACCAGA | -0.03 ± 0.061
32 | CGAGGCCC | -0.297 ± 0.064
33 | AGTTAGGG | -0.128 ± 0.021
34 | AACGTGTC | 0.4102 ± 0.0015
35 | TAACACTA | 0.382 ± 0.0057
36 | GTGATAAC | 0.406 ± 0.02
37 | GCGGTGCC | 0.0932 ± 0.011
38 | ATTCTCAC | 0.435 ± 0.017
39 | CTTGTAGC | 0.0941 ± 0.012
40 | AAGTGTAC | 0.0291 ± 0.019
41 | CACACCGA | 0.193 ± 0.0051
42 | CTCTAAGA | -0.271 ± 0.053
43 | CATTGCCG | 0.0765 ± 0.039
44 | AGATGCTG | -0.149 ± 0.035
45 | AACGTGTA | 0.156 ± 0.04
46 | AAGTCATA | -0.0653 ± 0.022
47 | GCCACACC | 0.394 ± 0.024
48 | CCCCAGAG | -0.096 ± 0.018
49 | ATCGTTGA | -0.173 ± 0.031
50 | CACCTCCC | 0.423 ± 0.0044

Row | Sequence | PBM E-score of 8-mer
51 | CTGCTAAC | 0.318 ± 0.029
52 | TGGCTGAA | -0.23 ± 0.083
53 | AACACCGG | 0.155 ± 0.04
54 | ACGGTGTA | 0.16 ± 0.0067
55 | GACTTGGA | -0.167 ± 0.064
56 | ACAGTTAG | 0.0702 ± 0.027
57 | CAACACCG | 0.3 ± 0.013
58 | ACGAACTG | 0.0451 ± 0.03
59 | GCTGACCC | -0.159 ± 0.14
60 | GAGCTAGA | -0.00238 ± 0.087
61 | ATAACATC | -0.101 ± 0.065
62 | AAGAATCG | -0.0615 ± 0.066
63 | AGTGTCAT | 0.387 ± 0.0042
64 | GATACAGA | -0.189 ± 0.0045
65 | ACAACACT | 0.37 ± 0.016
66 | AGCTGTTG | 0.2441 ± 0.0021
67 | GCCACCTA | 0.336 ± 0.033
68 | ATGTGAGA | 0.429 ± 0.0081
69 | CACGGTCG | 0.0491 ± 0.014
70 | ATGTGTGG | 0.3184 ± 0.0012
71 | GTTGACGA | 0.211 ± 0.012
72 | CATTCGCA | 0.3497 ± 0.0027
73 | ACTCGCCA | 0.144 ± 0.015
74 | AGCGTGAG | 0.24 ± 0.042
75 | CCGTGTTA | 0.24 ± 0.041

Row | Sequence | PBM E-score of 8-mer
76 | AACGTGCG | 0.345 ± 0.029
77 | ACGTAATA | -0.234 ± 0.071
78 | AGTCACAC | 0.462 ± 0.0029
79 | ACCCATAT | 0.0957 ± 0.013
80 | TGTGTCAA | 0.372 ± 0.014
81 | AGTAGAGA | -0.165 ± 0.0094
82 | CGTTGTGA | 0.2 ± 0.0095
83 | CACTTCAC | 0.396 ± 0.012
84 | CGGTGTCA | 0.4 ± 0.012
85 | GAGCTTCA | -0.137 ± 0.0098
86 | CGATCTTA | -0.0203 ± 0.061
87 | AAGGTTTC | 0.0322 ± 0.0076
88 | CAGCGCGA | 0.203 ± 0.029
89 | GTTCGAAA | -0.132 ± 0.091
90 | GGGTTGAA | -0.0332 ± 0.073
91 | ACTGTTGA | 0.123 ± 0.062
92 | GCCCACTA | -0.0431 ± 0.011
93 | ATGCGATC | -0.0333 ± 0.042
94 | ACTCCACC | -0.0966 ± 0.022
95 | ACTGTCAC | 0.392 ± 0.018
96 | CTTATCAC | 0.331 ± 0.023
97 | TATTCCGA | -0.274 ± 0.013
98 | CGTCGCAC | 0.332 ± 0.021
99 | CGTGTCAA | 0.4335 ± 0.00096
100 | CGAGTTAG | -0.0558 ± 0.052

Row | Sequence | PBM E-score of 8-mer
101 | AACACTTG | 0.408 ± 0.0044
102 | AATGTGGC | 0.163 ± 0.0047
103 | CAGTGTGA | 0.3958 ± 0.0034
104 | CCATTAAA | -0.239 ± 0.0035
105 | CAAGGGGC | -0.095 ± 0.021
106 | AGCACCCT | 0.309 ± 0.031
107 | GAATTCCC | 0.0309 ± 0.029
108 | AGACCCCT | -0.245 ± 0.086
109 | CTCGACAA | 0.131 ± 0.017
110 | AGCACCTG | 0.415 ± 0.0079
111 | AGGCAAAT | -0.324 ± 0.053
112 | GGAAGCAC | -0.23 ± 0.015
113 | CTCGCGCA | 0.191 ± 0.024
114 | CATCCTCA | -0.0261 ± 0.11
115 | CTTGTCAA | 0.305 ± 0.034
116 | ACAGCGCG | 0.258 ± 0.0087
117 | CAGTGACG | 0.134 ± 0.011
118 | TCAATGCA | -0.268 ± 0.037
119 | ATGTCAAG | -0.0802 ± 0.059
120 | ACTCTTTC | -0.00346 ± 0.013
121 | GCGAGAAA | 0.356 ± 0.034
122 | TGACCTAA | -0.228 ± 0.013
123 | GAGTGCGC | -0.0278 ± 0.044
124 | CACATTTC | 0.3486 ± 0.0015
125 | CACCTGCA | 0.4 ± 0.0099

Row | Sequence | PBM E-score of 8-mer
126 | CAAGGTCA | 0.0991 ± 0.0032
127 | AAGTGGTA | 0.165 ± 0.013
128 | ATCGACAA | 0.222 ± 0.036
129 | ACACTGTG | 0.227 ± 0.0059
130 | AACCTTGC | 0.060455 ± 2.1e-05
131 | ATCGCTTC | 0.0264 ± 0.017
132 | ATAAGTGG | 0.124 ± 0.042
133 | GACACGGC | 0.187 ± 0.038
134 | CCGGCCCC | -0.24 ± 0.058
135 | TACCTATA | -0.137 ± 0.041
136 | ATCGCACG | 0.34 ± 0.023
137 | CCCAAGCC | -0.228 ± 0.037
138 | CTCATTGC | -0.166 ± 0.087
139 | ACCGTCAC | 0.288 ± 0.0081
140 | AAATCTAG | -0.091 ± 0.019
141 | ACACCTTC | 0.479 ± 0.00068
142 | CGGTGTCC | -0.00395 ± 0.072
143 | AGGTGTGG | 0.483 ± 0.0024
144 | CCACCACA | 0.117 ± 0.02
145 | AGGTGACA | 0.4826 ± 0.00079
146 | AGGGTATG | -0.218 ± 0.032
147 | ACAAGTGA | 0.277 ± 0.034
148 | TATCTACA | -0.0338 ± 0.029
149 | CGCGCGAC | 0.291 ± 0.025
150 | AGGCGAGA | 0.401 ± 0.011

Row | Sequence | PBM E-score of 8-mer
151 | AACAACTG | 0.236 ± 0.0091
152 | GGCGAATA | 0.0105 ± 0.026
153 | AGTTGGCG | 0.229 ± 0.039
154 | GCCAACAC | 0.354 ± 0.0042
155 | GCGGCAGC | 0.0309 ± 0.0077
156 | CTCAAATA | -0.321 ± 0.072
157 | AAACACCT | 0.4565 ± 0.0016
158 | CACCTTTA | 0.404 ± 0.013
159 | CAGTGTCA | 0.31 ± 0.017
160 | TACTACGA | 0.0382 ± 0.023
161 | GCCTTTCA | -0.0251 ± 0.074
162 | ACTGTGAT | 0.152 ± 0.046
163 | AAGGCCAT | -0.225 ± 0.0052
164 | TGGTGTAA | 0.28 ± 0.011
165 | CGCACTCA | 0.161 ± 0.074
166 | CACACTTA | 0.4445 ± 0.0038
167 | CGGTGCGA | 0.35 ± 0.017
168 | GTGTTATA | 0.426 ± 0.013
169 | ACTCGCGA | 0.38 ± 0.0065
170 | AGTGTCTA | 0.213 ± 0.017
171 | ATAGGCCC | -0.141 ± 0.098
172 | CTAGGTGC | 0.403 ± 0.008
173 | CTCAGAGA | -0.262 ± 0.012
174 | GTGTGTGA | 0.41536 ± 0.00023
175 | AGAAGGTG | 0.403 ± 0.0068
